Data from the OligoGym collection.

Biological target: C11orf53
Assay: pooled miR-30 sensor sort-seq; sequence = guide strand
Conditions: shRNA
Also: reference of the scale not given here.

Sequence | sensor-assay potency score (higher = more potent)
TCGTCCACTAACAAAGAGCAGC | -0.909
TCAGATAAGAAAGATCTTCTGA | 0.556
TCTGACACCGTAGTAACCTGAC | 0.0785
TTTACTGTTGTGGAAGTCTGAG | -0.231
TTCTGACACCGTAGTAACCTGA | -0.43
TTACTGTTGTGGAAGTCTGAGT | -0.608
TTATTCTGAAAATCCAGTCCTG | 0.403
TAAATAGGAAGTGAGCTGGGTC | 0.00724
TAGGTCATTTGACACCGTCATG | -1.72
TGACACACCTAAAACAATCTTT | 0.469
TTTGACACCGTCATGAAAGGGG | 0.41
TATTCTGAAAATCCAGTCCTGA | -0.0201

Biological target: C11orf54
Assay: as above
Conditions: shRNA

Sequence | sensor-assay potency score (higher = more potent)
TGGAGTAGTGTCATAATGGTAG | -0.457
TATTCCACTATATCTGGAGTAG | -0.318
TTTTATTCAGATCATAAACTTT | -0.546
TTTCATTTCATAAAAATGCAAC | -0.462
TTATTCACTTCTTCATCAGAGT | -0.552
TTCTTCATCAGAGTTCAAGGGG | 0.466
ATAAGTAAGGCACACCTCCAAC | -1.21
TAAACTCAGAATTGAACCCGAG | 0.00773
TCTGAAATGGACCTGCTCCTGC | -0.481
ATAAACTCAGAATTGAACCCGA | 0.903
TTTCTCACTGTATTTCTCCAGT | -0.237

Biological target: C12orf42
Assay: as above
Conditions: shRNA

Sequence | sensor-assay potency score (higher = more potent)
TTTATTAACCTCTTGGAGGGGA | 0.548
TCTTGTGTGTCTACTGATGTGT | 0.434
TTCATAACAAGGGATGTGCTTT | -0.454
TGATTAATGAATCTGGAGCAGG | -0.678
TCGAGCTCTGTGTTACTCGGGC | -0.424
TTAGGTCTTGTGTGTCTACTGA | 0.176
TTCATGTGATTAATGAATCTGG | 0.286
TGTGCTTACAGAACACCTGGGG | 0.85
TCTGCTTTGGATGTCGTCGGGG | -0.507
TAGGTCTTGTGTGTCTACTGAT | -0.227

Biological target: C13orf33
Assay: as above
Conditions: shRNA

Sequence | sensor-assay potency score (higher = more potent)
TTGATGTAGCTGCTGAGGCGGT | -0.889
TCTATCTGTCTTCTTATCTTGG | -0.385
TTAATAAAGAACAACATTGGTT | -0.331
TACCTCTTGATGTAGCTGCTGA | 0.0733
TATCTGTCTTCTTATCTTGGGG | -0.395
